Hits are enriched below; roughly 3.9% of the tested compounds scored in any of these assays.
Mtb FBA inh = inhibits M. tuberculosis FBA enzyme; P9WQA3; purified M. tuberculosis FBA, fluorescence read-out; inhibition, % at 1 µM; actives 2.3% (n = 360,000); in the data active means inhibition above about 27%;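 further: 0% = vehicle and 100% = reference inhibitor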
Target sequence (P9WQA3 whole entry, looked up): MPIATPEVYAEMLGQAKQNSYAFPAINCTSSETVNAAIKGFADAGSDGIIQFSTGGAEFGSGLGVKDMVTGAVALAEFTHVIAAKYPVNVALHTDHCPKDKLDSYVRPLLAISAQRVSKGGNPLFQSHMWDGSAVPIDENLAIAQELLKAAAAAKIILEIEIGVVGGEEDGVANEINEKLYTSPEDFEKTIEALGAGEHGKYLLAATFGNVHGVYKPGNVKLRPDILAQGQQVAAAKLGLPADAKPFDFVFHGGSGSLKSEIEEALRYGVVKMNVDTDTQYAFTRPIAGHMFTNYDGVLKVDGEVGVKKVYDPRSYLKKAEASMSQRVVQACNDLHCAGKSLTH
CCHFV vOTU inh = blocks the CCHF virus ovarian tumor domain protease | inhibition, % at 11.5 µM | CCHFV vOTU protease, Pep-AMC fluorescence | actives 0.55% (n = 370,000) | AID 651958; further: 0% = vehicle wells with enzyme and 100% = no enzyme wells
GDH-TPI inh = counter-screen for M. tuberculosis FBA inhibitors: GDH-TPI coupled enzymes | GDH-TPI coupled enzyme counterscreen, NADH absorbance | inhibition, % at 4.8 µM | actives 1.2% (n = 360,000) | AID 588335;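 further: 0% = DMSO wells and 100% = wells lacking the enzyme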
Vc quorum ag = inducers of Vibrio cholerae quorum light production without autoinducers. activation, % at 18.7 µM. V. cholerae BH1578 lux reporter, luminescence, 6 h. actives 0.16% (n = 350,000). AID 588436; in the data active means activation mostly above about 9.7%, no sharp cut-off
* hit, by the source's call; i = inactive; x = not tested or not shown; + = active, no number. Unless noted, no stated cut-off is given here; in the data, active means inhibition above about 30%; inactive means the rest.

SMILES	Mtb FBA inh	CCHFV vOTU inh	GDH-TPI inh	Vc quorum ag
COc1ccc2cc3cc(C(=O)NCCN4CCN(Cc5ccccc5)CC4)oc3nc2c1	+	-269	20	-2
CC(=O)C1=C(O)C(=O)N(Cc2ccccc2)C1c1cccs1 (stereo not drawn)	1	-1	31*	i
O=C(COC(=O)c1cccc([N+](=O)[O-])c1)NNC(=O)c1cccs1	2	1	-7	i
COc1ccc(C2C(C(C)=O)=C(O)C(=O)N2CCc2ccccc2)c(OC)c1 (stereo not drawn)	-3	9	37*	-2
CC(/C=N/NC(=O)c1nnn(-c2nonc2N)c1C(C)C)=C\c1ccccc1	3	23	33*	i
S=C(Nc1ccc(Cl)c(Cl)c1)N1CCCC1	-1	9	-7	-1
COc1ccccc1/C=C/C=N/NC(=O)c1ccc(=O)n(C)c1	2	15	51*	-1
COC(=O)c1ccccc1-c1ccc(/C=N/NC(=O)c2cc3ccccc3o2)o1	5	-8	52*	-1
NS(=O)(=O)c1ccc(NC(=O)c2cc(-c3cccs3)nc3ccccc23)cc1	24	-25	12	0
CN(Cc1cnc2nc(N)nc(N)c2n1)c1ccc(C(=O)NC(CCC(=O)O)C(=O)O)cc1C(F)(F)F (stereo not drawn)	33*	-12	21	i
Nc1ccccc1N=Cc1ccc(-c2cccc(Cl)c2)o1	146*	-93	12	0
COc1ccc(-c2cc3nc4n(c(=O)c3s2)CCCCC4)cc1	+	-44	24	-1
O=C(NC(=S)NNC(=O)c1ccccc1O)c1ccco1	5	-13	31*	0
COc1cccc(C2/C(=C(\O)c3ccc4c(c3)OCCO4)C(=O)C(=O)N2Cc2cccnc2)c1 (stereo not drawn)	5	4	32*	0
O=C(CSc1nnnn1C1CC1)N1CCN(Cc2ccccc2F)CC1	0	-12	6	i
COC(=O)c1cc(Br)ccc1-c1ccc(/C=N/n2nnnc2N)o1	3	4	44*	i
CC1(C)CC(=O)c2sc(NC(=O)CN3C(=O)CCC3=O)nc2C1	3	11	32*	0
O=C(O)c1ccc(Nc2nc(-c3cccnc3)cs2)cc1O	-2	6	43*	0
Cc1c(C)c2ccc(OC3CCCCC3=O)cc2oc1=O (stereo not drawn)	153*	-61	9	i
CCOc1ccc(S(=O)(=O)Nc2cccc(C(=O)N(C)Cc3cccc(OC)c3OC)c2)cc1	0	21	-6	1
O=C(c1ccccn1)N(Cc1ccco1)C1(C(=O)NC2CCCC2)CCCCC1	1	0	11	-1
Cc1ccc(C(=O)Nc2nc3ccc(S(C)(=O)=O)cc3s2)o1	3	6	52*	i
COc1ccccc1-c1cc(C(=O)N/N=C/c2ccc(C)o2)c2ccccc2n1	0	9	49*	i
CCOC(=O)C1(CCOc2ccccc2)CCN(Cc2cccc3nonc23)CC1	-3	12	6	0
Cc1cc(OC(C)C(=O)NCC2CCC(C(=O)O)CC2)c2c(C)c(Cc3ccccc3)c(=O)oc2c1 (stereo not drawn)	22	-13	10	0
SMILES	Mtb FBA inh	CCHFV vOTU inh	GDH-TPI inh	Vc quorum ag
O=C(O)CCCNC(=O)C(c1ccccc1)c1ccccc1	-1	-6	-3	0
COC(=O)c1ccccc1NC(=O)/C=C/C(=O)O	7	-8	5	0
CCOc1cc(/C=N/NC(=O)c2c(-c3ccccc3)noc2C)ccc1O	-6	6	29	0
Cc1cccn2cc(-c3ccc(S(=O)(=O)N4CCCCC4)cc3)nc12	135*	-83	8	-1
O=C(/C=C/c1ccc(-c2ccccc2)cc1)NCc1cccnc1	8	6	11	i
Cc1cc(C(=O)N/N=C/c2ccc3c(c2)OCO3)c2ccccc2n1	-2	-7	40*	-1
CCOC(=O)c1sc(NC(=O)CSc2nc(C)cc(C)n2)c(C#N)c1C	7	-3	32*	0
O=C(N/N=C/c1ccc2c(c1)OCO2)c1ccc(NC(=O)c2ccccc2Cl)cc1	2	4	35*	-3
O=C(Nc1ccc([N+](=O)[O-])cc1)C1COc2ccccc2O1 (stereo not drawn)	0	12	14	-1
CC(O)c1cccc(NC(=O)Nc2cccc(NC(=O)Nc3cccc(C(C)O)c3)c2)c1 (stereo not drawn)	1	-12	-13	-6
O=C(NCC1CCCO1)c1onc(CSc2ccccc2)c1C(=O)O (stereo not drawn)	-1	6	-1	i
COc1ccc(C2Nc3ccccc3C(=O)N2Cc2ccccc2)cc1OC (stereo not drawn)	74*	-65	-1	-1
O=C1c2c(O)cc(O)cc2O[C@@]12c1c(cc(O)c3c1O[C@H](c1ccc(O)cc1)[C@@H](O)C3)O[C@@H]2c1ccc(O)cc1	6	3	36*	1
O=C(N/N=C/c1ccc([N+](=O)[O-])o1)c1ccc(NS(=O)(=O)c2cccs2)cc1	8	19	17	i
COc1ccc(CN2CCOCC2)cc1	-3	-1	14	0
COc1ccc(-c2c(-c3ccsc3)oc3c2C(O)CCC3)cn1 (stereo not drawn)	x	-16	x	x
CCc1ccc(CN2CCN(C(=O)Cc3ccccc3)CC2)cc1	-1	-9	-6	i
COc1ccc(N2CCN(CCNC(=O)c3c(C)cc(=O)oc3C)CC2)cc1	2	-2	40*	0
C=CCN1C(=O)[C@]2(c3ccccc31)C1CCCC=C1C(C#N)=C(N)C2(C#N)C#N (stereo partly drawn)	-2	-6	12	i
COc1ccc2cc3cc(C(=O)N4CCCCCC4)oc3nc2c1	86*	x	39*	0
Cc1ccn2cc(-c3ccc(NS(=O)(=O)c4ccccc4)cc3)nc2c1	6	-11	8	0
Cc1ccc(-c2nc(C#N)c(N3CCCCC3)o2)cc1	137*	-31	14	0
Cc1ccc2nc3c(cc(C(=O)NCC4CCCO4)c(=N)n3C3CCCC3)c(=O)n2c1 (stereo not drawn)	+	-371	6	0
COc1ccc(/C=N/Nc2cc(OC)ncn2)cc1	-2	9	31*	0
COc1cc(NC(=O)COc2ccccc2Cl)ccc1NC(=O)c1cccs1	-1	-11	12	0
CN1c2ccccc2-c2nc3ccccc3n2C1c1ccccn1 (stereo not drawn)	47*	-136	9	1
Nc1ccc(C(=O)N/N=C\c2ccc(OC(=O)c3ccccc3Cl)cc2)cc1	-1	8	15	i

High-throughput results deposited in PubChem BioAssay by several laboratories.
